{
  "source": "PubChem BioAssay (NCI)",
  "note": "This is part of a sample that, as a whole, favours compounds with a hit. Of some 79,000 tested, about 15% had one in any assay. Active and inactive are the calls of the source. No stated cut-off is given here; in the data, active means growth inhibition above about 70%; inactive means the rest.",
  "data": [
    {"experiment": "NCI Yeast Anticancer Drug Screen. Data for the mlh1 rad18 strain (AID 175)", "conditions": "S. cerevisiae mlh1 rad18 strain growth inhibition; at 50.0 µM; hits give high values", "procedure": "Growth inhibition of yeast strains with defined genetic alterations is measured as a screen for potential anti-cancer activity. Selected strains with alterations in DNA damage repair or cell cycle control were exposed to compounds and growth inhibition was measured relative to vehicle treated controls. The strain used in this assay is mlh1 rad18", "values": [
      {"molecule": "CCCCCCC(C#N)(CCN(C)C)c1ccccc1", "note": "(stereo not given)", "growth inhibition": "22.8% (inactive)"},
      {"molecule": "CC1=CC(=O)c2cccc(NC3=NCCO3)c21", "growth inhibition": "-29.2% (inactive)"},
      {"molecule": "COC(=O)NN/C=C(\\C=Nc1ccccc1)[N+](=O)[O-]", "growth inhibition": "5.4% (inactive)"},
      {"molecule": "CC1(C)CC2(C)Sc3ccccc3N2C(=S)N1", "note": "(stereo not given)", "growth inhibition": "17.9% (inactive)"},
      {"molecule": "CCN(CC)c1ccc2c(c1)Cc1ccccc1-2", "growth inhibition": "-5.65% (inactive)"},
      {"molecule": "CC(C)(O)CC(O)(C(F)(F)F)C(F)(F)F", "growth inhibition": "1.9% (inactive)"},
      {"molecule": "CC(=O)Nc1ccc2c(c1)C(N1CCCCC1)c1ccccc1-2", "note": "(stereo not given)", "growth inhibition": "-5.4% (inactive)"},
      {"molecule": "N#CNS(=O)(=O)c1ccccc1", "growth inhibition": "17.6% (inactive)"},
      {"molecule": "CC1NC(C(=O)O)Cc2cc(O)c(O)cc21", "note": "(stereo not given)", "growth inhibition": "-49.2% (inactive)"},
      {"molecule": "COCCCNC1=C(C#N)C(=O)NC(c2cccs2)S1", "note": "(stereo not given)", "growth inhibition": "-34.8% (inactive)"},
      {"molecule": "COC1OC(COC(c2ccccc2)(c2ccccc2)c2ccccc2)C2SC12", "note": "(stereo not given)", "growth inhibition": "17.6% (inactive)"},
      {"molecule": "O=c1[nH]c(/C=C(\\O)c2ccncc2)nc2ccccc12", "growth inhibition": "-17.9% (inactive)"},
      {"molecule": "C=CCN(C)C(=O)CCCCCCCC1C(CCCCCCCC)C2(Cl)C(Cl)=C(Cl)C1(Cl)C2(Cl)Cl", "note": "(stereo not given)", "growth inhibition": "-8.35% (inactive)"},
      {"molecule": "CCOC(=O)c1nnn(Cc2ccccc2)c1N", "growth inhibition": "-9.35% (inactive)"},
      {"molecule": "CCCC(=O)Nc1cccc(Cl)c1", "growth inhibition": "2.35% (inactive)"},
      {"molecule": "Cn1c(-c2ccccc2)cc(=O)cc1-c1ccccc1", "growth inhibition": "-19.2% (inactive)"},
      {"molecule": "COc1cc2c(cc1Cc1cc(OC)c(OC)c(OC)c1)OCO2", "growth inhibition": "24.4% (inactive)"},
      {"molecule": "CCNc1nc2c(=O)n(C)c(=O)n(C)c2s1", "growth inhibition": "-5.65% (inactive)"},
      {"molecule": "O=C1CCN(C(=O)C2=CC(=O)OC2)C1", "growth inhibition": "-2.2% (inactive)"},
      {"molecule": "CC1=CC(=O)C=CC1=Nc1ccc(N(C)C)cc1", "growth inhibition": "16.4% (inactive)"},
      {"molecule": "c1ccc2c(c1)ccc1c3ccccc3ncc21", "growth inhibition": "23.1% (inactive)"},
      {"molecule": "Cc1cc(O)c(/C=N/C(=S)NCCc2ccccc2)c(=O)o1", "growth inhibition": "-20.6% (inactive)"},
      {"molecule": "Cc1ccccc1-n1c(SCC(=O)NC(=O)Nc2cccc(Cl)c2)nc2c(Br)cc(Br)cc2c1=O", "growth inhibition": "-2.75% (inactive)"},
      {"molecule": "COc1ccc(NC(=O)Oc2ccccc2C(N)=O)c(Cl)c1", "growth inhibition": "9.75% (inactive)"},
      {"molecule": "COC1(OC)C2(Cl)CC(C(=O)O)C1(Cl)C(Cl)=C2Cl", "note": "(stereo not given)", "growth inhibition": "13.7% (inactive)"},
      {"molecule": "CSC(=S)Nc1cc(C)cc(C)n1", "growth inhibition": "60.8% (inactive)"},
      {"molecule": "CN(C)CC(CN(C)C)C(O)c1ccccc1", "note": "(stereo not given)", "growth inhibition": "-13.1% (inactive)"},
      {"molecule": "O=c1[nH]c(=O)c2[nH]c(=O)[nH]c2[nH]1", "growth inhibition": "-17.9% (inactive)"},
      {"molecule": "O=C(CC(C(=O)c1cccs1)c1ccsc1)c1ccc(Cl)s1", "note": "(stereo not given)", "growth inhibition": "-5.05% (inactive)"},
      {"molecule": "Nc1cn[nH]c(=O)n1", "growth inhibition": "2.7% (inactive)"},
      {"molecule": "O=C(C[n+]1cc(Br)cc(Br)c1)c1ccc2ccccc2c1", "growth inhibition": "43.6% (inactive)"},
      {"molecule": "CC(=O)OCCCC(C)Nc1ccnc2cc(Cl)ccc12", "note": "(stereo not given)", "growth inhibition": "11.3% (inactive)"},
      {"molecule": "Brc1ccccc1-c1nc2ccccc2[nH]1", "growth inhibition": "-2.55% (inactive)"},
      {"molecule": "COC(=O)c1c(-c2ccc3c(c2)OCO3)cn(C)c1C", "growth inhibition": "11.6% (inactive)"},
      {"molecule": "NC(=O)C(=O)N/N=C1/c2ccccc2CC1C1(O)C(=O)Nc2c(Cl)cc(Cl)cc21", "note": "(stereo not given)", "growth inhibition": "44.2% (inactive)"},
      {"molecule": "C/C(=C\\c1ccccc1)C(O)C(=O)c1nc2ccc([N+](=O)[O-])cc2[nH]c1=O", "note": "(stereo not given)", "growth inhibition": "14.5% (inactive)"},
      {"molecule": "Cc1c(O)nc(N)[nH]c1=O", "growth inhibition": "-7.2% (inactive)"},
      {"molecule": "CNC(=S)NC", "growth inhibition": "-13.8% (inactive)"},
      {"molecule": "[Cl][Pt+2][Cl].[NH-]c1ccc(CC(=O)O)cc1[NH-]", "growth inhibition": "-4.2% (inactive)"},
      {"molecule": "COC(=O)C(S)(NC(C)=O)C(C)C", "note": "(stereo not given)", "growth inhibition": "16.1% (inactive)"}
    ]}
  ]
}
